# Assay results from PubChem BioAssay (NCI).
# Compounds without any hit were thinned out: in the full panel of roughly 83,000, 20% have a hit.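 Activity criterion: percent growth below 10, measured after cells in 96-well plates were exposed to a single compound concentration for 48 hours.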 Unmarked numbers belong to inactive results. Activity calls are given as the source filed them.
# Legend:
# Assay in all cases: NCI-60 one-dose screen, 48 h (100 = growth as untreated, 0 = no growth, -100 = all killed)
# Details in all cases: 10 µM unless noted
# [1] = test system: T-47D breast
# [2] = test system: BT-549 breast
# [3] = test system: MDA-MB-435 melanoma
# [4] = test system: SW-620 colon
# [5] = test system: MCF7 breast
# [6] = test system: HCT-116 colon
# [7] = test system: HCC-2998 colon
# [8] = test system: KM12 colon
SMILES,growth [1],growth [2],growth [3],growth [4],growth [5],growth [6],growth [7],growth [8]
C=C1C(=O)O[C@H]2[C@H]1CC/C(COC(=O)c1ccc(Cl)nc1)=C\CC[C@@]1(C)O[C@@H]21,-31.1% (active),10.3%,14.6%,-45.2% (active),7.96% (active),-80.6% (active),95.5%,82.8%
Cc1ncc(CO)c(C(=O)O)c1O,78.4%,86.6%,106%,108%,98.9%,78%,95.3%,101%
S=c1n(CNc2ccc(Cl)nn2)nc(-c2cc(Cl)cc(Cl)c2Cl)n1/N=C/c1ccc(Cl)cc1,101%,106%,89.3%,103%,87.4%,83.8%,88.6%,97.1%
COc1cc(C(=O)C[n+]2ccccc2)ccc1OC(C)=O,103%,94.5%,99.8%,96.9%,95.6%,87.6%,,102%
C/C(=N/NC(=O)Cn1c2ccccc2c2ccncc21)c1cccs1,96.4%,104%,110%,103%,102%,100%,,101%
COc1ccccc1N1CCN(CCCOc2ccc(OCCCN3CCN(c4ccccc4OC)CC3)c(C(=O)c3cc(OC)c(OC)c(OC)c3)c2)CC1,104%,96.3%,122%,102%,95.1%,111%,,113%
COc1cc(/C=C2/Oc3cc4occc4c(OC)c3C2=O)ccc1OCC(=O)Nc1ccncc1,108%,93.9%,112%,103%,94.3%,95.3%,,97.1%
Nc1ncc(-c2ccc3ncnc(Nc4cncc(Cl)c4)c3c2)cn1,-7.28% (active),64.2%,75.1%,95.8%,37.8%,82.4%,,82.5%
CC(=O)Nc1ccc(OC(=O)c2ccccc2O)cc1,100%,113%,98.6%,101%,99.5%,114%,,99.1%
O=c1c2ccccc2sc2c(N3CCCC3)nc3ccccc3c12,81.2%,111%,112%,95%,65.8%,78%,,85.5%
CC(C)(C)C(=O)Nc1nc2c(s1)CCc1ccn(S(=O)(=O)c3ccccc3)c1-2,66.6%,94.5%,108%,101%,85.9%,78.7%,100%,89.8%
COc1ccc(C(=O)NC(=O)Nc2ccc3c(c2)NC(=O)/C3=C\c2[nH]c(C)c(C(=O)O)c2C)cc1,45.3%,89%,85.2%,52.6%,75%,48.1%,,17.8%
CC1(C)N=C(N)N=C(N)N1c1ccc(F)c(C(F)(F)F)c1,91.1%,61.5%,40.6%,30.2%,26.8%,19.8%,34.3%,27.2%
FC(F)(F)c1cn(CC2CNC2)c2ncnc(Cl)c12,102%,125%,109%,104%,103%,108%,,104%
CCCCCn1ncc(-c2c(O)c(O)cc3c(O)c(-c4c(C)cc5c(-c6cnn(CCCCC)n6)c(O)c(O)cc5c4O)c(C)cc23)n1,-5.48% (active),7.18% (active),17.1%,18.5%,4.84% (active),3.24% (active),0.112% (active),4.29% (active)
COc1cc(Cn2cc3c(c2)-c2onc(CO)c2CC3)cc(OC)c1OC,93.2%,98.6%,72%,87%,86.8%,84%,,90.9%
COc1cc(C(=O)N2CCN(C(=O)c3cc(OC)c(OCc4ccccc4)cc3N)CC2)c(N)cc1OCc1ccccc1,114%,101%,127%,119%,89.5%,104%,,109%
CCCCCC/C=N/Nc1ccc([N+](=O)[O-])cn1,88.4%,96.2%,101%,102%,90.7%,84.7%,,99.5%
Nc1nccc2c1ccn2-c1ccc(NC(=O)Nc2cccc(C(F)(F)F)c2)cc1,85.1%,96.5%,96.6%,103%,86.8%,76.8%,,75.1%

SMILES,growth [1],growth [2],growth [3],growth [4],growth [5],growth [6],growth [7],growth [8]
CO[C@H]1/C=C/C=C/C=C/C[C@H](OC(=O)[C@@H](C)NC(=O)C2CCCCC2)[C@H](C)[C@@H](O)/C(C)=C\CCC2=CC(=O)C=C(NC(=O)C1)C2=O,-15.1% (active),-19.6% (active),-29.1% (active),2.69% (active),-11% (active),-18.4% (active),,-9.05% (active)
O=C(/C=C/c1ccccc1)Oc1ccc(/C=C/c2cc(OC(=O)/C=C/c3ccccc3)cc(OC(=O)/C=C/c3ccccc3)c2)cc1,81.9%,102%,101%,99.6%,103%,96.3%,,103%
O=C(NCCNc1nccc(-c2c(-c3cccc(O)c3)nc3sccn23)n1)c1ccc(N2CCOCC2)c(C(F)(F)F)c1,60.1%,53.8%,20.9%,111%,58.7%,60.2%,106%,77.5%
NS(=O)(=O)c1ccc(CCN2C(=O)/C(=C\c3ccc(Cl)cc3)C=C2c2ccc(Oc3ccccc3)cc2)cc1,66.7%,92.2%,78.8%,83%,39.3%,65%,89%,62.4%
COc1ccc(Cl)cc1NC(=O)c1cc2c([nH]1)-c1nc(NC(=O)C(C)C)sc1CC2,82.7%,105%,114%,101%,82.6%,80%,101%,94.6%
COc1ccc2c(-c3ccc(F)cc3)c(C#N)c(=NC(C)=O)oc2c1,55.8%,29.1%,-3.09% (active),23%,21.4%,25%,60.3%,30.3%
C=C1C(=O)O[C@H]2[C@H]1CC/C(C(=O)NCCOCCOCC(=O)Nc1ccc(OC)c(C(N)=O)c1O)=C\CC[C@@]1(C)O[C@@H]21,70.6%,86.2%,104%,80.1%,83.6%,81.2%,,101%
O=C(NOC1OC(CO)C(O)C(O)C1O)Nc1ccccc1 (stereo not drawn),78.7%,110%,102%,106%,87.9%,105%,,105%
CC(Cl)(CCl)CS(=O)(=O)c1ccc(Cl)cc1 (stereo not drawn),113%,105%,108%,103%,99.8%,103%,,108%
COc1cc2ncn3c(=O)c4c5c(sc4nc3c2cc1OC)CCCCC5,84.7%,105%,109%,101%,86.8%,97.4%,,99.2%
COC(=O)c1ccc(NC(N)=NCC(C)(C)COc2ccc(C(F)(F)F)cc2)nc1,28.7%,66.5%,58.3%,27.3%,8.58% (active),0.764% (active),,46.7%
OCc1cnccc1NC12CC3CC(CC(C3)C1)C2,89.4%,110%,105%,103%,101%,99.6%,105%,103%
COc1ccc(Cl)cc1NC(=O)c1cc2c([nH]1)-c1nc(NC(=O)C(C)(C)C)sc1CC2,71.3%,71.7%,91%,62.6%,52.1%,12.4%,96.5%,83.2%
Nc1nc(Nc2ccc(OCc3cccc(F)c3)cc2)c2c(n1)[nH]c1ccc(O)cc12,-59.8% (active),-84.9% (active),-41% (active),-49.5% (active),-82.7% (active),-97.1% (active),-17.6% (active),-48% (active)
COc1ccc(/C=C/C(=O)c2ccc(NC(=O)CSc3nnc(-c4cc(OC)c(OC)c(OC)c4)o3)cc2)cc1,-44.5% (active),-3.02% (active),-39.2% (active),-61.5% (active),-30.8% (active),-76.4% (active),-72% (active),-91.8% (active)
C=C1C(=O)O[C@H]2[C@H]1CC/C(COC(=O)CCCC(=O)OC/C1=C/CC[C@@]3(C)O[C@H]3[C@H]3OC(=O)C(=C)[C@@H]3CC1)=C\CC[C@@]1(C)O[C@@H]21,14.9%,-4.94% (active),4.28% (active),-35.9% (active),8.68% (active),-53% (active),,26%
COC(=O)c1oc2c(C(C)=O)c(OCCCN(C)C)ccc2c1C,103%,215%,107%,106%,148%,53.9%,,100%
O=C(NCCNc1nccc(-c2c(-c3cccc(O)c3)nc3sccn23)n1)c1cc(N2CCOCC2)cc(C(F)(F)F)c1,77.7%,84.8%,34.7%,126%,85.4%,78.8%,,97.3%
COc1ccc(C(=O)NC(=O)Nc2ccc3c(c2)NC(=O)/C3=C\c2[nH]c(C)c(C(=O)O)c2C)c(F)c1,58.5%,21.7%,66.4%,55%,74.8%,59.6%,,26.3%

SMILES,growth [1],growth [2],growth [3],growth [4],growth [5],growth [6],growth [7],growth [8]
c1coc(CSc2ncnc3nc[nH]c23)c1,93.6%,120%,116%,97.9%,89.9%,97.7%,,102%
COc1cc(/C=C/C(=O)c2c(C)n([O-])c3cc(C)c(C)cc3[n+]2=O)cc(OC)c1OC,51.8%,23%,45.8%,50.1%,11.1%,42.6%,85.5%,69.8%
O=C(O)c1cc2ccccc2cc1Nc1ccccc1,89.3%,113%,103%,105%,76.2%,89.7%,,109%
CC(=O)c1ccc2c(c1)C1C=CCC1[C@H](c1cc3c(cc1Br)OCO3)N2 (stereo partly drawn),36.2%,44.6%,-27.2% (active),21.2%,14.1%,14.9%,7.12% (active),17%
COc1cc(/C=C/C(=O)c2ccc(Oc3ncnc4ccccc34)cc2)cc(OC)c1OC,35.9%,58%,50.6%,53.2%,27%,,108%,19.4%
N#CC1=C(N)Oc2c(ccc3ccccc23)C1c1cc(=O)oc2ccc(Cl)cc12 (stereo not drawn),47.7%,49%,-43.2% (active),29.6%,19.7%,,36.6%,21.5%
c1ccc(OCC[P+](c2ccccc2)(c2ccccc2)c2ccccc2)cc1,6.07% (active),19.6%,4.66% (active),18.3%,20%,,5.3% (active),14.9%
Cc1cn(C2CC(F)C(CO)O2)c(=O)[nH]c1=O (stereo not drawn),98%,80.7%,78.2%,115%,113%,,100%,99.1%
CN(C)c1ccc2cc(-c3nc4ccccc4s3)c(N)nc2c1,48.5%,61.8%,5.06% (active),43.6%,19.7%,43.8%,,26.9%
NCC(=O)NS(=O)(=O)OC[C@H]1O[C@@H](n2cnc3c(N)ncnc32)[C@H](O)[C@@H]1O,7.66% (active),21.1%,-49.8% (active),3.71% (active),8.27% (active),,41.4%,0.735% (active)
Nc1nccc2c1ccn2-c1cccc(NC(=O)c2ccc(N3CCOCC3)c(C(F)(F)F)c2)c1,45.7%,-5.74% (active),2.02% (active),25.5%,16%,,23.9%,-14.5% (active)
CN(C)C(=O)Nc1nc2cc(Cl)c(Cl)cc2[nH]1,52.5%,39.5%,-24.5% (active),29.8%,15.4%,,14.2%,1.99% (active)
O=C(c1cc(-c2ccc(Cl)cc2)nc2ccccc12)N1N=C(c2ccccc2)CC1c1cc(-c2ccccc2)nn1-c1ccccc1 (stereo not drawn),75.5%,84.9%,83.4%,80.6%,76.3%,,89.5%,68.6%
C=C1C(=O)O[C@H]2[C@H]1CC/C(COC(=O)n1ccnc1C)=C\CC[C@@]1(C)O[C@@H]21,85%,97.3%,99.5%,85%,87.8%,,103%,103%
O=C(Nc1ccc(-n2ccc3c(NC(=O)c4ccccc4)nccc32)cc1)c1cccc(C(F)(F)F)c1,58.3%,29%,11%,19.2%,24.3%,12.8%,,20.4%
OC[C@@H](O)C(O[C@@H]1O[C@H](CO)[C@H](O)[C@H](O)[C@H]1O)[C@H](O)[C@@H](O)CO (stereo partly drawn),105%,107%,95.4%,102%,106%,,95.6%,103%
COc1ccc(OC)c(NCC(=O)n2nc(/C=C\c3ccc(O)c(OC)c3)cc2/C=C\c2ccc(O)c(OC)c2)c1,15.5%,17.1%,5.88% (active),9.13% (active),,,18%,11.1%
CCOc1ccc(NC2=C(Cl)C(=O)c3ccccc3C2=O)cc1,66.7%,77.6%,67.1%,-51.3% (active),46.1%,,57.7%,72.9%
Clc1ccc(OCc2nc(-c3ccccc3)n[nH]2)c(Cl)c1,95.6%,100%,97.7%,97%,,,99.8%,101%
